Results published in the OligoGym collection.

Target: ACAD10
Test: pooled miR-30 sensor sort-seq; sequence = guide strand
Conditions: shRNA
Note: reference of the scale not given here.

Row | Sequence | sensor-assay potency score (higher = more potent)
1 | TTTCTCCTTGAGGTCTTCGATC | -1.58
2 | TTCAGCTTTGGCTTTCTCCTTG | -0.097
3 | TACAGCTCTCTGACAGGTGGAG | -0.377
4 | TATGACATAGAAGCTGTCCTCC | 1.02
5 | TTCCAGTCCATACACCGTCAGA | -1.34

Target: ACAP2
Test: as above
Conditions: shRNA

Row | Sequence | sensor-assay potency score (higher = more potent)
6 | TATATTCTAACTTAGAATCATC | -0.946
7 | TACTTCTGACTGAACTTTGGGC | 0.208
8 | TTTAACAAAGTTCTGAAGCTGT | 0.177
9 | TAATCTGAAGCACATAATCGAG | -1.42
10 | TTTAGGATTTCTGATCTCCTTT | -0.154
11 | TAAATCTAGACTGAACTTCTGT | 0.683
12 | TGATTGAAGAACATTAATCTGA | 0.0917
13 | TTATTCTGTATTGAAAACCAGC | -0.889
14 | TTTAGCTGTATACATTAGGGGG | -0.7
15 | TAACTTAGAATCATCACTGGAG | 0.563
16 | TATCCTTCCATAACTATGCCAT | -0.0646
17 | TTTGGTTGACATTAGCACCATT | -0.325

Target: ACBD3
Test: as above
Conditions: shRNA

Row | Sequence | sensor-assay potency score (higher = more potent)
18 | TCTTCTTCTATCCGTCTCCTTT | -0.731
19 | TAGTAGACTGATTTTGACCGCC | 0.374
20 | TAACTGACATCATATTACTTGG | -0.575
21 | TAAAGCTGCCATTATCTGCTGC | -0.101
22 | TTAACTGACATCATATTACTTG | 0.151
23 | TTGCTGTGCAAGCTGGACTTGA | -0.769
24 | TTGAAGTCTTTGATCTGAGGTC | -0.0448
25 | TTTTTCTTTGAAGAAGCGCAGT | -0.812
26 | TATTACTTGGTACAGTTGCATT | -1.49
27 | TTAAATGTCATCTTCTGCCCAA | 0.233
28 | TTTCTCTTCACAACCGATGTTT | -0.314
29 | TTCTTTTGGTCCATTCTCCAGG | -0.756

Target: ACCN2
Test: as above
Conditions: shRNA

Row | Sequence | sensor-assay potency score (higher = more potent)
30 | TTGCACAGCGTGACAGCAGGGA | 0.305
31 | TGTAGCACTTTCCATAGCGTGT | -0.609
32 | TGAACTTATAGGTATCAGGATG | -1.02
33 | TCAGATTTGTTGAACTTCTTGG | 1.11
34 | TAGCACTTTCCATAGCGTGTGA | -0.16
35 | TCGGTCGTAGAACTCACGCATG | -0.983
36 | TTTGTCCTGCAGTATCTCCAGC | -1.1
37 | TTCATCCTGACTATGGATCTGC | 0.145
38 | TTTTCATCTGCCATCTGTGTGT | 0.238
39 | TTTGTTGAACTTCTTGGCCAGG | -0.861
40 | TGAACGTGTAGCACTTTCCATA | -0.947
